This is a sample that favours compounds with a hit; in the whole collection about 4.3% have one here.
D3 ag – qHTS of D3 Dopamine Receptor Agonist: qHTS; D3R DiscoveRx beta-arrestin cells, luminescence, 90 min; max activation, %; actives 0.58% (n = 410,000); AID 652048, 2013; in the data active = max activation above about 30%; also: 0% is about no effect
Target sequence (P35462 whole entry, looked up): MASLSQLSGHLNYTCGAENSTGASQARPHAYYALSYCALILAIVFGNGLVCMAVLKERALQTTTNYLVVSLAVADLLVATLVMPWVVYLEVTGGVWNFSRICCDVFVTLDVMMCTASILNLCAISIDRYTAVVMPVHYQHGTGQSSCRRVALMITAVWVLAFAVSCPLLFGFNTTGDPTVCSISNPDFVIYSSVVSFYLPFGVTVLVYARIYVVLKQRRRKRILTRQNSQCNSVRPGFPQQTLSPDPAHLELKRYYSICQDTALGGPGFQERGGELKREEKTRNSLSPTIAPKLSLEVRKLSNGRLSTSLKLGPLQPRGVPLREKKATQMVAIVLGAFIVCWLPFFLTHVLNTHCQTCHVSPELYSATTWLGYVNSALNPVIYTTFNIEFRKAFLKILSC
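Agonist-mode cell screen: cells plated at 1500/well and incubated overnight at 37 °C, then exposed to library compounds for 90 min at 37 °C. Detection reagent was added for 30–60 min at room temperature, and luminescence was read.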
D3 antag – qHTS of D3 Dopamine Receptor Antagonist: qHTS; D3R cells, DiscoveRx beta-arrestin luminescence, antagonist mode; active compounds read low; actives 2.5% (n = 360,000); max response, negative = inhibition, %; in the data active = max response below about -50%; inconclusive = no clear call, values can overlap the other calls; also: % is scaled to controls: 0 for no effect and ±100 for the full control effect
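Cells plated overnight at 1500 cells/well, then exposed to library compounds with dopamine controls for 90 minutes at 37 degrees C. DiscoveRx reagent added for 30–60 minutes at room temperature; luminescence read, quantitative HTS format.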
GLP-1R agonist – qHTS of GLP-1 Receptor Agonists; HEK293 GLP-1R CRE-luciferase, luminescence, 4-6 h; cells express a hypersensitive GLP-1R form; actives 0.007% (n = 380,000); Potency, µM (series often up to 45.6 µM), for inactives: at the top dose activation, usual class: activators; Glucagon-like peptide 1 receptor (Homo sapiens), P43220; also: potency is read from the fitted curve at half-maximal effect; % of control where 0% means no effect
GLP1R inv ag – qHTS of GLP-1 Receptor Inverse Agonists (Inhibition Mode). HEK293 GLP-1R CRE-luciferase, luminescence, 24 h; GLP-1R form is constitutively active. Potency, µM (top dose mostly 38.3 µM), for the others: top-dose activity change, negative = inhibition, most hits filed as inhibitors. Glucagon-like peptide 1 receptor (Homo sapiens), P43220. actives 1.6% (n = 410,000). AID 624417, 2012; also: potency is read from the fitted curve at half-maximal effect; % is scaled to controls: 0 for no effect and ±100 for the full control effect; nearly all actives have a fitted effect of over 55% in size
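qHTS in 1536-well format: reporter HEK293 cells expressing constitutive GLP-1R activity in DMEM + 10% Nu serum, 24 hr with compounds at 37 deg C, luminescence read after 12 min with detection reagent.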
* hit, by the source's call; u = inconclusive; x = not tested or not shown. Unless noted, calls follow the shape of the dose curve; as a rule, active = well fitted curve in the direction sought with a large enough effect; inconclusive = small, poorly fitted or top-dose-only effect, or another doubt; inactive = no such curve, though single readings can be large; an effect the other way counts as inactive or inconclusive.

SMILES	D3 ag	D3 antag	GLP-1R agonist	GLP1R inv ag
CC(=O)Nc1ccc(-c2ccnc3c2CC(C)(C(=O)Nc2cccc(Oc4ccccc4)c2)O3)cc1 (configuration not stated)	-19	-66*	-2%	u
COC(=O)c1ccc(/C=N/OCC(=O)NC2CCCCCCC2)cc1	1	3	9%	13µM*
CCC(C)(C)n1nnnc1C(c1ccc(C)cc1)N1CCN(Cc2ccc3c(c2)OCO3)CC1 (configuration not stated)	2	-70*	-1%	-9%
NC(=O)N1CCN(CCCN2c3ccccc3Sc3cc(Cl)ccc32)CC1	-7	-69*	3%	u
Fc1ccc(-c2nnc(CN3CCN(c4ccccn4)CC3)o2)cc1	80*	x	x	-28%
CS(=O)(=O)N1CCc2cc(C(=O)Nc3ccc(Cl)cc3)ccc21	94*	u	18%	21%
COc1ccc(S(=O)(=O)N2CCCCCC2)cc1NC(=O)CN(C)Cc1ccc2c(c1)OCO2	-22	-68*	4%	u
Cc1ccc(C2=NN(C(=O)CCl)C(c3cccs3)C2)o1 (configuration not stated)	8	-18	10%	3.2µM*
COc1ccc(Cn2c(=O)n(-c3ccc(C)cc3)c(=O)c3c2c2cc(C)ccc2n3C)cc1	37*	x	-1%	16%
COc1ccc(-c2c(C)n([O-])c(C)c(C)[n+]2=O)cc1OC	-1	-1	-8%	6%
Cc1nn(-c2ccccn2)c2c1C(=O)CC(C)(C)C2N=[N+]=[N-] (configuration not stated)	-10	-2	1%	u
CCOc1ccc(C[C@H]2NC(=O)CCSSC[C@@H](C(=O)N3CCC[C@H]3C(=O)N[C@@H](CCCN)C(=O)NCC(N)=O)NC(=O)[C@H](CC(N)=O)NC(=O)[C@H]([C@@H](C)O)NC(=O)[C@H]([C@@H](C)CC)NC2=O)cc1	3	x	4%	x
NS(=O)(=O)c1ccc(CCNc2nc3c(-c4cccc(F)c4)nnn3c3ccc(Cl)cc23)cc1	0	x	5%	5%
Cc1onc(-c2c(Cl)cccc2Cl)c1C(=O)Nc1ccc(Cl)cn1	-15	-28	10%	1.8µM*
Cc1ccc(S(=O)(=O)N2CCc3cc(C(=O)NCCc4ccccc4)ccc32)cc1	64*	x	x	u
O=C(Cc1ccc(Cl)cc1)NC1CC(=O)N(c2ccc3c(c2)OCCO3)C1 (configuration not stated)	1	x	0%	6%
COc1ccccc1C(=O)N/N=C/c1ccc2c(c1)OCO2	-3	-6	8%	15%
O=C(CSc1n[nH]c(=O)n1C1CC1)c1ccc(F)cc1	-21	-60*	5%	-1%
Cc1ccc(NC(=O)NCC2CCN(Cc3cccc(Cl)c3)CC2)c(Cl)c1	-15	-27	1%	u
O=C(Nc1ccccc1)c1ccc(Nc2c([N+](=O)[O-])cc([N+](=O)[O-])c3ccccc23)cc1	-13	-68*	-2%	-12%
COc1ccc(CCNC(=O)C2(c3cccs3)CCOCC2)cc1OC	-6	x	x	-6%
Cc1ccccc1NC(=S)N(CCCN1CCC(C)CC1)Cc1ccco1	-26	u	3%	u
CN1CCNC(=O)C1CC(=O)NCCc1ccccc1F (configuration not stated)	16	8	4%	2%
O=C1C2C3C=CC(C3)C2C(=O)N1c1n[nH]c(-c2ccccc2)n1 (configuration not stated)	34*	-4	0%	0%
CC1(C(=O)OCC(=O)Nc2cccc(S(=O)(=O)NC3=NCCCCC3)c2)CC1(Cl)Cl (configuration not stated)	45*	1	-1%	-2%
SMILES	D3 ag	D3 antag	GLP-1R agonist	GLP1R inv ag
CCc1ccc(CNC(=O)CCCN2C(=O)CCn3nc(-c4cccn4C)cc32)cc1	2	x	x	-15%
CCn1c(=O)n(CC)c2cc(N3CCCCC3)c(NC(=O)Nc3cc(C)cc(C)c3)cc21	7	x	x	u
Clc1cccc(-c2nc(NCCCN3CCOCC3)c3ccccc3n2)c1	-2	-1	3%	10µM*
Cc1cccc(-n2ncc3c(Nc4ccc(Oc5ccc(Cl)cc5)cc4)ncnc32)c1	3	x	x	u
O=C(/C=C/c1cccc(Br)c1)NC1CCN(Cc2ccccc2)CC1	-9	-61*	32%	u
COC(=O)c1cc2oc(C)cc2n1Cc1ccc(C)cc1	-9	x	x	u
Cc1ccc(OCc2nnc(SCC(=O)C(C)(C)C)n2Cc2ccco2)cc1	-6	-7	13%	2µM*
CNC(=S)NC1CC2CCC(C1)N2Cc1ccccc1 (configuration not stated)	-35	-81*	-1%	1%
CN(CCCC(=O)O)c1ccc(N=Nc2ccc([N+](=O)[O-])cc2)cc1	-18	-87*	-8%	u
CCc1ccc(C(=O)c2cn(CC(=O)Nc3ccc(OC)c(OC)c3)c3ccc(C)cc3c2=O)cc1	-6	x	-1%	-11%
CCc1cccc(C)c1NC(=O)Cn1ncc2c3ccccc3n(Cc3ccccc3)c2c1=O	9	x	x	-4%
CCOC(=O)N1CCN(C(=O)COC(=O)c2ccc([N+](=O)[O-])cc2Cl)CC1	4	6	6%	32%
COCCCNC(=O)c1nn(-c2ccc(C)cc2)c(=O)n(C)c1=O	-5	x	x	3%
COc1cccc(CN2CCN(Cc3ccc4c(c3)OCCO4)CC2CCO)c1 (configuration not stated)	-13	-28	11%	-26%
c1ccc(CCn2nnnc2C(c2cccs2)N2CCN(Cc3ccc4c(c3)OCO4)CC2)cc1 (configuration not stated)	-4	-67*	-1%	7.1µM*
COc1ccc(N=Nc2ccc(O)c3ncccc23)cc1	-23	-76*	-1%	u
COc1ccc(NC(=O)CN2CCc3ccccc3C2)c(OC)c1	-23	-10	-4%	u
CCOC(=O)C1CCCN(Cc2ccc(OCc3ccccc3)cc2)C1 (configuration not stated)	-15	-61*	19%	u
CC(C)c1cnc2c(c1SCC(=O)Nc1cccc(F)c1)c(=O)n(C)c(=O)n2C	4	x	x	5%
CC(C(=O)O)c1ccc(/C=C2\CCCCC2=O)cc1 (configuration not stated)	-6	x	0%	x
CCOC(=O)N1CCN(C2CC(=O)N(c3ccc(F)cc3)C2=O)CC1 (configuration not stated)	2	13	-1%	-15%
CCOc1ccc(S(=O)(=O)N2CCCCC2)cc1NC(=O)c1c(CC)noc1C	2	1	-11%	6%
C=CCc1ccc(O)c(-c2cc(CC=C)ccc2O)c1	2	14	2%	11µM*
CCN(C(=O)CSc1nc(-c2ccccc2)no1)c1cccc(C)c1	10	x	x	1.3µM*
Fc1ccc(CCn2c(Cn3c(-c4cnccn4)nc4ccccc43)nc3ccccc32)cc1	-14	-59*	-1%	14%
